From PubChem
Nrf2 block = Nrf2 pathway inhibition. 360,000 compounds, 2.1% hits. Potency, µM (highest dose often 46 µM), hits mostly inhibitors. AID 504444. A549 ARE-Fluc reporter, luciferase luminescence, 18-24 h; also: nearly all actives have a fitted effect of over 60% in size
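Nrf2 function is reported as luminescence of an ARE-controlled luciferase in A549 cells. Compounds were tested at several concentrations, and a CellTiter-Fluor read on the same wells flagged cytotoxicity.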
A549 tox = A549 cytotoxicity, counter-screen for Nrf2 inhibitors; A549 ARE-Fluc cells, CellTiter-Fluor viability, 18-24 h; Potency, µM (highest dose often 46 µM), most hits filed as inhibitors; 390,000 compounds, 0.16% hits
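Cytotoxicity counterscreen: CellTiter-Fluor fluorescence was measured in A549 ARE_Fluc cells after 18-24 h of compound exposure in a concentration series. The subsequent BugLite luminescent read reports ARE-luciferase activity.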
Nrf2 ARE act = activators of Nrf2 (ARE) signaling | AREc32 ARE-luciferase reporter (MCF7-derived line), luminescence, 24 h | Potency, µM (series often up to 46.1 µM), usual class: activators | 410,000 compounds, 0.31% hits | AID 624171; also: nearly all actives have a fitted effect of over 65% in size
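AREc32_Fluc, 1000 cells/well, OPTI-MEM + 5% FBS, o/n 37 deg C 5% CO2; 23 nL cpd by pin tool, 24 hr; Steady-Glo 30 min RT, luminescence.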
AT treatment = candidate therapy for ataxia-telangiectasia; F2112 A-T fibroblasts, KAP-1 phosphorylation AlphaLISA; neocarzinostatin DNA damage 30 min before lysis; Potency, µM (titrated, usually from 57.5 µM), most hits filed as activators; 320,000 compounds, 0.19% hits; AID 485349; also: nearly all actives have a fitted effect of over 45% in size
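ATM-like activity read as KAP-1 phosphorylation via AlphaLISA donor/acceptor antibody pairs after lysis and 6 hr at 25C. Cells were ATM-null patient fibroblasts (F2112, hTERT), dosed 60 min, then exposed to the DSB inducer NCS for 30 min.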
TCR act = activators of T cell receptors. 330,000 tested, under 10 active. Potency, µM (highest dose often 9.22 µM), most hits filed as activators. primary human leukocytes, anti-CD3, IL-2 HTRF, 48 h
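TCR engagement came from a-CD3 beads alone, with compounds added to primary human leukocytes for 48 hr. Secreted IL-2 bridged europium cryptate- and d2-labelled anti-IL-2 antibodies, giving FRET emission at 665nm after 320nm excitation.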
CCT chaperon mod = cytosolic chaperonin activity modulation | purified chaperonin ATPase assay, HTRF ADP detection, 30 min | activity change, % (test concentration not listed), hits read low | 360,000 compounds, 0.3% hits | AID 651819; in the data active = activity change below about -30%
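Nucleotide hydrolysis assay: TRiC at 20–40 nM final (set by batch activity) with 10 uM ATP, 30 min at 37 °C, in presence of 76 uM compound. Detection by competitive ADP HTRF, 30 min ambient.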
Large screens that a line does not name were inactive. The list is not random: actives were taken first. Their share in the collection is about 2.6%. Unless noted, calls follow the shape of the dose curve; as a rule, active = well fitted curve in the direction sought with a large enough effect; inconclusive = small, poorly fitted or top-dose-only effect, or another doubt; inactive = no such curve, though single readings can be large; an effect the other way counts as inactive or inconclusive.

Cc1c(C(=O)NCC2COc3ccccc3O2)oc2ccc(S(=O)(=O)N3CC(C)CC(C)C3)cc12 (stereo not given)	none
CCc1ccc2ncc(S(=O)(=O)c3ccc(C)c(C)c3)c(N3CCCC3)c2c1	Nrf2 block 23µM
Cc1cc(C)n2nc(-c3cccnc3)nc2n1	none (no result: Nrf2 block)
COc1ccc(NC(=S)NC(NC(=O)c2cccc(Cl)c2)C(Cl)(Cl)Cl)c([N+](=O)[O-])c1 (stereo not given)	Nrf2 block 26µM, A549 tox inconclusive
COc1ccc(CCNc2ncnc3sc(C)cc23)cc1OC	Nrf2 block 23µM
Fc1ccc2cc(-c3ccsc3)ncc2c1	Nrf2 block inconclusive, Nrf2 ARE act 8.9µM
Cc1nc([N+](=O)[O-])c(Br)n1CC(=O)c1ccccc1	A549 tox inconclusive, Nrf2 ARE act inconclusive (no result: Nrf2 block)
O=S(=O)(NCC1CN(S(=O)(=O)c2c(F)cccc2F)C1)c1ccc2c(c1)OCCO2	Nrf2 block 12µM (no result: CCT chaperon mod)
C=CCn1c(C)cc(-c2csc(NC(=O)C3CCN(c4ncnc5sc(C)c(C)c45)CC3)n2)c1C	none (no result: AT treatment)
CC1CC(C)CN(C(=O)C2CCN(S(=O)(=O)N3CCC4(CC3)OCCO4)CC2)C1 (stereo not given)	none
COc1ccc(C2Nc3ccccc3C(=O)N2Cc2ccccc2OC)cc1COc1ccc(NC(C)=O)cc1 (stereo not given)	none (no result: Nrf2 ARE act, AT treatment, TCR act, CCT chaperon mod)
COc1cc(-c2ccc3c(=O)c4ccccc4sc3c2)cc(OC)c1OC	Nrf2 ARE act inconclusive
COc1cc(C(=O)Nc2ccc(NC(=O)c3ccc(C(C)(C)C)cc3)cc2)cc(OC)c1OC	none (no result: AT treatment, TCR act, CCT chaperon mod)
O=C(CNc1cccc(C(F)(F)F)c1)Nc1cccc(S(=O)(=O)N2CCCC2)c1	Nrf2 block inconclusive
Oc1ccc(CNc2ccc(F)cc2)c2cccnc12	Nrf2 block 7.3µM, A549 tox inconclusive
CCCN1CNc2c(c(=O)[nH]c(=S)n2CCc2cccc(C)c2C)C1	none (no result: Nrf2 ARE act, AT treatment, TCR act, CCT chaperon mod)
COc1ccc(N2CCN(C(CNC(=O)C(=O)NCCCO)c3ccco3)CC2)cc1 (stereo not given)	CCT chaperon mod -69.1
CN(C)c1ccc(/C=C/c2nc3ccccc3s2)cc1	Nrf2 block inconclusive
Cc1ccc(S(=O)(=O)N2CCN(c3nc(-c4ccc(C)s4)nc4ccccc34)CC2)cc1	none (no result: Nrf2 ARE act, AT treatment, TCR act, CCT chaperon mod)
CC(C)c1ccc(/C=C(\c2nc3ccccc3[nH]2)S(=O)(=O)c2ccccc2)cc1	Nrf2 block inconclusive, A549 tox inconclusive, Nrf2 ARE act inconclusive
COC(=O)c1c(NC(=O)C2COc3ccccc3O2)sc2c1CCN(C(C)=O)C2 (stereo not given)	Nrf2 block 21µM, A549 tox inconclusive
COCCN1CCN(C(=O)C2CCC(=O)N(CCc3ccccc3)C2)CC1 (stereo not given)	none
CCOC(=O)C1(Cc2cccc(F)c2)CCN(C(=O)C2CCCO2)CC1 (stereo not given)	none
CCCCOc1ccc(CNC(=O)CCCN2C(=O)CSc3c2c(C)nn3-c2ccccc2)cc1	Nrf2 block 29.1µM (no result: AT treatment, TCR act, CCT chaperon mod)
COc1ccc(NC(=O)C2CCN(c3cc(C)nc(-c4ccccc4)n3)CC2)cc1	Nrf2 block inconclusive, CCT chaperon mod -64
Cc1ccc(S(=O)(=O)Nc2ccc3c(c2)C(=O)N([C@H](C)CO)C[C@H](C)[C@@H](CN(C)C(=O)NC2CCCCC2)OCCCC[C@@H](C)O3)cc1	none (no result: Nrf2 block, A549 tox, AT treatment, TCR act)
CCCC(C)C(=O)Nc1nc(C)c(-c2csc(Nc3cc(Cl)ccc3C)n2)s1 (stereo not given)	Nrf2 block 23µM
C(=C\c1nccc2c1[nH]c1ccccc12)/c1ccccc1	Nrf2 block inconclusive, AT treatment 22µM
CCOc1cc(/C=C/C(=O)c2ccc3c(c2)OCCO3)ccc1OCC(=O)N(C)C	Nrf2 ARE act 11µM
O=C(Nc1ccc(C(F)(F)F)cc1)C1CCCN(c2cnccn2)C1 (stereo not given)	none (no result: AT treatment, TCR act, CCT chaperon mod)
COc1ccc(NC(=S)N=Nc2c(O)[nH]c3ccccc23)cc1	Nrf2 block 9.2µM, A549 tox inconclusive
CCOC(=O)CC(NC(=O)c1cccc2c1C(=O)N(Cc1cccnc1)C2)c1ccc(OCC)c(OC)c1 (stereo not given)	none
COc1cccc(C2c3c(ncn(-c4cccc(F)c4)c3=N)Oc3ccc4ccccc4c32)c1 (stereo not given)	Nrf2 block inconclusive (no result: Nrf2 ARE act, AT treatment, TCR act, CCT chaperon mod)
Cc1ccc(NC(=O)CC(=O)Nc2ccc(C)cc2C)c(C)c1	none
COc1cc(OC)c(OC)cc1/C=C/c1nc2cc3ccccc3cc2c(=O)n1-c1ccccc1Br	none (no result: Nrf2 block, AT treatment, TCR act, CCT chaperon mod)
COc1ccc(C(=O)CSc2nc3cc(C(=O)NC4CCCC4)ccc3c(=O)n2CC2CCCO2)cc1 (stereo not given)	Nrf2 block inconclusive (no result: AT treatment, TCR act, CCT chaperon mod)
CC(C)(C)c1ccc(CSc2nc(N)cc(=O)[nH]2)cc1	Nrf2 block inconclusive, CCT chaperon mod -55
CCOc1ccc(N2C(=O)CC(NC3CCN(C(=O)c4cccs4)CC3)C2=O)cc1 (stereo not given)	none
CC1(C(=O)N2CC3(CC(c4cccc(NC(=O)CC(c5ccccc5)c5ccccc5)c4)=NO3)C[C@@H]2C(N)=O)CC1 (stereo not given in full)	none
Cc1ccc(S(=O)(=O)c2nc(S(C)(=O)=O)sc2N2CCC(O)CC2)cc1	Nrf2 ARE act 8.9µM
CCCN1CNc2c(c(=O)[nH]c(=S)n2CCC(C)(C)C)C1	Nrf2 block inconclusive (no result: Nrf2 ARE act, AT treatment, TCR act, CCT chaperon mod)
COc1ccc(CCNC(=O)C(=O)NCC(c2ccc3c(c2)OCO3)N2CCOCC2)cc1 (stereo not given)	none (no result: Nrf2 block, AT treatment, TCR act, CCT chaperon mod)
O=C(CCS(=O)(=O)c1ccc(Cl)cc1)Nc1nc(-c2ccncc2)cs1	Nrf2 ARE act 11µM
Cc1cccc(NC(=O)C2CCN(S(=O)(=O)c3ccc4c(c3)OCCCO4)CC2)n1	Nrf2 block 15µM
O=C(/C=C/c1cccc([N+](=O)[O-])c1)Nc1ccc(NC(=O)c2cccs2)cc1	none
COc1ccc(OC)c(N(CCN2C(=O)c3ccccc3C2=O)C(=O)CCl)c1	Nrf2 ARE act 13µM (no result: Nrf2 block, A549 tox, AT treatment, TCR act)
CCOc1cc(/C=C/C(=O)c2ccc(O)cc2)ccc1OCC(=O)N(C)C	Nrf2 ARE act inconclusive
Oc1ccc(/C=N/Nc2nc(-c3ccc(Cl)cc3)cc(C(F)(F)F)n2)cc1	Nrf2 block 16µM, A549 tox inconclusive
Cn1c(=O)c2c(nc(N/N=C/c3ccc(OC(=O)c4ccco4)cc3)n2Cc2ccccc2)n(C)c1=O	Nrf2 block 16µM
CC1=C(C(=O)OC(C)C)C(c2cn(-c3ccccc3)nc2-c2cccs2)NC(=O)N1 (stereo not given)	Nrf2 block 18µM, A549 tox inconclusive
CC(C)(C)CNC(=O)c1cc2c(Br)ccc(Br)c2nc1N	none (no result: Nrf2 block, A549 tox, AT treatment, TCR act)
COc1ccc(OC)c(-c2nnc3n2N=C(c2ccc(OC)c(OCC4CC4)c2)CS3)c1	Nrf2 block 15µM, A549 tox inconclusive (no result: CCT chaperon mod)
CCOc1ccc(Nc2oc(-c3ccco3)nc2C#N)cc1	none
COc1ccc(S(=O)(=O)N(CCC(=O)O)Cc2ccccc2)cc1	CCT chaperon mod -49.6
CC(=O)Nc1cccc(NC(=O)CSc2ncc(-c3ccc(Cl)cc3)n2Cc2ccco2)c1	Nrf2 block 18µM
O=C(COC(=O)c1cc(=O)[nH]c2ccccc12)NCc1ccccc1	none
O=C(COc1ccccc1)N1CCN(c2nnc(-c3ccccc3)c3ccccc23)CC1	Nrf2 block 20.6µM, A549 tox inconclusive
